Results published in ChEMBL document CHEMBL4513216, “Probing the Open Global Health Chemical Diversity Library for Multistage-Active Starting Points for Next-Generation Antimalarials” (ACS Infect Dis, 2020).
Screen size: about 69,000 compounds; about 8,600 (12%) showed an effect of 50% or more. The list comes from a sample in which strong results are over-represented; it also holds similar structures and randomly drawn compounds.

system: Plasmodium berghei; assay: Screen against P. berghei liver stage (PbLuc), transformed with Luciferase, at 10uM; type: functional, HepG2; settings: tested at 10 uM

SMILES | INHIBITION [%]
COC(=O)CSc1nnc(CCNC(=O)OC(C)(C)C)o1 | 52.5
COc1ccc(C)cc1CN(C)CC(=O)NC1(C)CCS(=O)(=O)C1 (stereo not drawn) | 29.7
O=C(Cc1ccc2c(c1)CCO2)N1CCCCC1Cn1cccn1 (stereo not drawn) | -35.5
COc1ccc(CN2CCO[C@@H]3C[C@@H](C(=O)NC(C)C)C[C@H]32)cc1 | 26.5
CCn1nc(C)c(C(=O)N2CCC(Nc3ccc(C)nn3)CC2)c1C | 17.5
COC(=O)CC(NC(=O)c1ccc(OC)cc1OC)c1cccs1 (stereo not drawn) | 7.08
CC1CCN(c2nc3cn(C4CCS(=O)(=O)C4)c(=O)c-3c[nH]2)CC1 (stereo not drawn) | -16.3
CC(C)Nc1ncnc2c1CCN(C(=O)[C@H]1CCCO1)CC2 | -12.2
CCN1CCC(CNC(=O)C2(c3cccc(C)c3)CCCCC2)CC1 | -3.2
CN(Cc1cnn(-c2ccccc2)n1)C1CCCN(c2cccnn2)C1 (stereo not drawn) | -19.4
Cc1nnc(N2CCO[C@H]3[C@@H](OCc4ccccn4)CC[C@@H]32)s1 | 11.4
CCN1CCC(CC(=O)NC[C@H]2CCc3ccccc3O2)CC1 | 39.9
CNC(=O)CS(=O)(=O)C1CCN(S(=O)(=O)c2ccccc2Cl)CC1 | 25.8
COCc1cc(N2CCN(Cc3ccncc3)CC2)n2nccc2n1 | 48.5
Cc1nc2c(c(N3CCN(c4ncccc4C(N)=O)CC3)n1)CCNC2 | 32.5
O=C1CC2(CCCCN2C(=O)c2ccccc2)CN1CC1CC1 (stereo not drawn) | 29.7
CC(=O)NCc1nnn2c1CN(c1ncccn1)CCC2 | 54.8
Cc1cnc(N2CCC3(CC2)CC3C(=O)NCC2CC2)nc1 (stereo not drawn) | 16.9
Cc1cc(S(=O)(=O)N(C)CC(N)=O)ccc1Br | 34.6
NC(=O)Nc1cccc(C(=O)N(Cc2ccncc2)C2CC2)c1 | 71.1
COCCN(CCOC)C(=O)c1cnn(C)c1-n1c(C)ccc1C | 42.1
Cc1ccc(C(C)NCc2c(C(C)C)nn(C)c2N2CCOCC2)o1 (stereo not drawn) | 7.27
COc1cccc(CN(Cc2ncc[nH]2)Cc2ccco2)c1 | 28.3

SMILES | INHIBITION [%]
COc1ccc(-c2n[nH]cc2CN(C)Cc2nccn2C)c(F)c1 | 51.5
O=S(=O)(CCNC1CCc2ncnn2C1)c1ccc(Cl)cc1 (stereo not drawn) | 21.5
c1ccc(CN2CCc3ncnc(C4CCOC4)c3CC2)nc1 (stereo not drawn) | 33
Cc1cc(S(=O)(=O)N2CCCc3cc(Cl)ccc32)sc1C(=O)O | -12.5
C[S+]([O-])CCNC(=O)N1CCN(c2cc(F)ccc2F)CC1 (stereo not drawn) | 0.348
CCCC1CCN(C(=O)c2coc(COc3ccc(OC)cc3)n2)C1 (stereo not drawn) | 19.5
Cc1cc(N(C)C)nc(C2CCNC2)n1 (stereo not drawn) | 35
Cc1cc(C(=O)N2C[C@H]3CCC[C@@]3(CO)C2)c2ccc(F)cc2n1 | 58.6
Cc1cc(N2CCC(NC(=O)C3CC3)CC2)nc(-c2ccncc2)n1 | 23.4
Fc1ccc(C2(CNCCc3cccs3)CCOC2)cc1 (stereo not drawn) | 63.1
Cc1nc(CN(CCS(C)(=O)=O)C(C)C)cs1 | 53.6
CCCC(O)CN1CC(C)(C)CN(C(=O)CCc2ccccc2)CC1=O (stereo not drawn) | 20
CCN(CC)C(=O)c1cnc(Sc2nccn2C)c(Cl)c1 | 48
Cc1nccn1-c1cccc(C2CCCN(C(=O)c3cc[nH]n3)C2)n1 (stereo not drawn) | 53.8
Cc1cc(CSC2CCCN(c3cnn(C)c3)C2=O)no1 (stereo not drawn) | 30.5
CC(C)C(C(=O)N1CCC(N(C)c2cccnn2)CC1)n1cncn1 (stereo not drawn) | 36.9
Cc1cccc(CN2CC[C@@H]3O[C@@H](C(=O)N4CCN(C)CC4)C[C@@H]32)n1 | -5.25
Cc1cccc(CN2CCC3(CCN(c4ccccn4)C3)C2=O)c1 (stereo not drawn) | 20.7
CCc1sc(C(=O)NC2CC2)cc1C | 38
CCOC(=O)N1C[C@@H]2CC[C@H]1CN(Cc1ccccc1)C2 | 12.8
CC(C)c1cc(CN(C)C(=O)CN2CCC(C(N)=O)CC2)no1 | 12.7
CCC(CC)C(=O)n1ccn(S(=O)(=O)c2ccc(C)cc2)c1=O | 14.3
COc1ccc(CN(Cc2ccco2)Cc2[nH]cnc2C)c(OC)c1 | 20.6

SMILES | INHIBITION [%]
O=C(Nc1nncs1)C1CSCN1C(=O)C1CCCC1 (stereo not drawn) | 20.5
CCN1CCc2cc(-c3cncn3CC(=O)NC(C)(C)C)ccc21 | 6.32
CCc1cc(NCc2ccc(-n3cncn3)c(C)c2)n(C)n1 | 79.5
O=C(N1CCOCC1)N1CCc2ncnc(Oc3cccnc3)c2CC1 | 0.734
O=C1CSC(c2ccccc2)c2c(n(C3CCOCC3)[nH]c2=O)N1 (stereo not drawn) | 32.2
CC(C)c1nnc(NC(=O)Cc2csc(-c3nnc[nH]3)n2)s1 | 76.7
CN(Cc1ccc(Cl)s1)C(=O)Nc1ccc(N(C)C)nc1 | 58.8
CN(C)CCN1CCOCC12CCN(C(=O)C1CC1)CC2 | 6.55
CCOCC(=O)NCC1Cn2nnc(-c3cccc(F)c3)c2CO1 (stereo not drawn) | 38.5
CN(C)CC1CN(c2ncnc3ccsc23)CCO1 (stereo not drawn) | 30.8
Cc1ccc(C(C)N(C)CCS(=O)(=O)CCC(N)=O)cc1 (stereo not drawn) | 56.3
CCc1noc(C2CCCCN2C(=O)c2cccnc2)n1 (stereo not drawn) | -8.9
CCc1noc(CS(=O)(=O)CC=C(C)C)n1 | 21.9
Cc1occc1C(=O)N1C[C@@H]2CCCO[C@@H]2[C@H](N(C)Cc2ccco2)C1 | 43.9
CCc1nnsc1C(=O)N1CCCC(COc2ccc(F)cc2)C1 (stereo not drawn) | 26.4
CC(C)NC(=O)CN(C)CC(=O)Nc1ccnn1C(C)C1CC1 (stereo not drawn) | -164
COc1c(C2CCCN2CC(=O)Nc2cccnc2)c(C)nn1C (stereo not drawn) | 19.4
COCCOC1CCN(C(C(=O)O)c2ccc(F)c(Cl)c2)CC1 (stereo not drawn) | 23.9
CCn1cc(C2=CCN(CCCOc3ccccc3)CC2)cn1 | 9.56
COc1ccc(CCNc2cc(-c3nc(C)no3)ccn2)cc1OC | 10.8
CC(C)(C)c1ncc(C(=O)NCCSc2ccccn2)c(O)n1 | 69.1
O=C(O)C1(Cc2ccccc2Cl)CCN(c2ncnc3[nH]ccc23)CC1 | 43.3
